Experimental data from PubChem BioAssay (NCI).
Compounds without any hit were thinned out: in the full panel of roughly 83,000, 20% have a hit.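 96-well plates, one dose, 48 hours. Percent growth reported; active if below 10.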 Unmarked numbers belong to inactive results. Active and inactive are the calls of the source.

The compounds below were run on HCC-2998 colon (assay: NCI-60 one-dose screen, 48 h (100 = growth as untreated, 0 = no growth, -100 = all killed)). Conditions: 10 µM unless noted.
`COc1cccc(-c2nc3sccn3c2-c2ccnc(NCCCNS(=O)(=O)c3c(Cl)cccc3Cl)c2)c1` was tested, and the growth was 84.8%.
`Cc1nc2c3c(-c4ccccc4)c(-c4ccccc4)oc3ncn2n1` gave a growth of 96.2%.
`C=CC(=O)Nc1cccc(-c2nc(SC)nc(NCc3ccccc3)c2C#N)c1` was tested, and the growth was 84.7%.
For `N#Cc1c(N)n(CCNC(=O)c2ccccc2)c2nc3ccccc3nc12`, the growth was 97.4%.
With `C=C(C)[C@@H]1CC[C@]2(C(=O)OC)CC[C@]3(C)[C@H](CC[C@@H]4[C@@]5(C)C/C(=C/c6cccc(I)c6)C(=O)C(C)(C)[C@@H]5CC[C@]43C)[C@@H]12` the growth was 99.7%.
`Cc1c(/C=C/[N+](=O)[O-])ccc2c1[nH]c1ccccc12` was tested, and the growth was -30.7% (active).
Work on `COc1cc(/C=C/c2cc(O)c3cc(C(C)=O)c(=O)oc3c2)cc2c1O[C@]1(C)CC[C@@H](O)C(C)(C)[C@H]1C2` yielded a growth of 67%.
`CCCOc1ccc2nc(NC(=O)OC)[nH]c2c1` was tested, and the growth was -14% (active).
For `COc1cc(/C=C/C(=O)c2ccc(O)c(CN3CCN(c4cc5c(cc4F)c(=O)c(C(=O)O)cn5C4CC4)CC3)c2)cc(OC)c1OC`, the growth was 67.2%.
For `C=CCSSc1ncnc2c1ncn2C1OC(CO)C(O)C1O` (stereo unspecified), the growth was 35.1%.
With `CC[C@H]1OC(=O)[C@H](C)[C@@H](O[C@H]2C[C@@](C)(OC)[C@@H](O)[C@H](C)O2)[C@H](C)[C@@H](O[C@@H]2O[C@H](C)C[C@H](N(C)C)[C@H]2O)[C@](C)(O)C[C@H](C)CN(C)[C@H](C)[C@@H](O)[C@]1(C)O` the growth was 95.9%.
`CSc1nc(NCCN2CCOCC2)c(C#N)c(-c2cccc([N+](=O)[O-])c2)n1` gave a growth of 112%.
For `CC(C)c1c(C(=O)c2ccccc2)c(-c2ccccc2)c(-c2ccc(F)cc2)n1CC[C@@H](O)C[C@@H](O)CC(=O)O`, the growth was 85.6%.
With `N#CCCN=Nc1c(O)[nH]c2ccc([N+](=O)[O-])cc12` the growth was 111%.
In the case of `CC[C@@H]1O[C@H](O[C@@H](c2cnc[nH]2)[C@H](NC(=O)c2nc([C@H](CC(N)=O)NC[C@@H](N)C(N)=O)nc(N)c2C)C(=O)N[C@H](C)[C@H](O)[C@H](C)C(=O)N[C@@H](C(=O)NCCc2nc(-c3nc(C(=O)NCCCCN=C(N)N)cs3)cs2)[C@@H](C)O)[C@H](O[C@@H]2O[C@H](CO)[C@H](O)[C@H](OC(N)=O)[C@@H]2O)[C@H](C)[C@@H]1C`, the growth is reported as 69.7%.
For `COc1cc2nc(N3CCCC3)nc(Nc3ccccc3)c2cc1OC`, the growth was -51.2% (active).
Compound `Nc1nc2ncc(CCNc3ccc(C(=O)O)cc3)nc2c(=O)[nH]1` has a growth of 117%.
For `CCCN1CCN(c2ccc3nc(-c4ccc5nc(-c6ccc(OCC)cc6)[nH]c5c4)[nH]c3c2)CC1`, the growth was -96.9% (active).
Compound `COc1ccc(Nc2nc(SC)nc(-c3cccc([N+](=O)[O-])c3)c2C#N)cc1` has a growth of 94.3%.
Work on `O=C1CC(=NCC(=O)n2c(-c3ccccc3)nc3ccccc32)NN1` yielded a growth of 109%.
In the case of `CC(C)(O)c1cn(CCCCN2C(=O)C(=O)c3ccccc32)nn1`, the growth is reported as 103%.
`CCCCCCCCCCCCC[N+](C)(C)Cc1ccccc1` was tested, and the growth was -80.5% (active).
`COc1ccc(/C=C/C(=O)c2ccc(O)c(CN3CCN(c4cc5c(cc4F)c(=O)c(C(=O)O)cn5C4CC4)CC3)c2)cc1` gave a growth of 43.5%.
Compound `O=S(=O)(Nc1ccc(OC(F)F)cc1)c1ccc(-c2cnc(C3CC3)o2)cc1` has a growth of 80.5%.
`N#C/C(=C\c1ccc(-c2cc(C(F)(F)F)ccc2Cl)o1)c1nc(-c2ccco2)cs1` showed a growth of 104%.
`O=C(O)c1ccc(N=CC(=O)c2ccc(-c3ccccc3)cc2)cc1` was tested, and the growth was 96.7%.
With `COc1cccc(-c2nn(C(C)(C)C)cc2-c2ccnc(NCCCNS(=O)(=O)c3ccc(C)cc3)c2)c1` the growth was 113%.
Work on `CC(C)n1c(/C=C/[C@@H](O)C[C@@H](O)CC(=O)O)c(-c2ccc(F)cc2)c2ccccc21` yielded a growth of 77.7%.
Compound `COc1ccc(-c2nc3ccc(-c4nc5ccc(N6CCN(c7ccncc7)CC6)cc5[nH]4)cc3[nH]2)cc1OC` has a growth of 34.9%.
For `CSc1nc(NCc2ccccc2)c(C#N)c(-c2cccc([N+](=O)[O-])c2)n1`, the growth was 107%.
Compound `O=C(/C=C/c1cccc(Cl)c1)c1ccc(O)c(CN2CCN(c3cc4c(cc3F)c(=O)c(C(=O)O)cn4C3CC3)CC2)c1` has a growth of 61.3%.
`CC1(C)CC[C@]2(C(=O)Nc3ccccn3)CC[C@]3(C)C(=CC[C@@H]4[C@@]5(C)C/C(=C/c6cccnc6)C(=O)C(C)(C)[C@@H]5CC[C@]43C)[C@H]2C1` gave a growth of 40.4%.
With `COC(=O)[C@]12CCC(C)(C)C[C@H]1[C@H]1C(=O)C[C@@H]3[C@@]4(C)c5c([nH]c6ccccc6c5=O)C(C)(C)[C@@H]4CC[C@@]3(C)[C@]1(C)CC2` the growth was 72.3%.
For `CC1=CC(=NN=c2cc(C)n([O-])c(C)c2)C=C(C)[N+]1=O`, the growth was 63.2%.
`CCC(=O)c1ccc(Cl)s1` gave a growth of 102%.
`Cn1c(=O)c2c(nc3n(-c4ccc(Cl)cc4Cl)c(Sc4nc(-c5ccccc5)c(C#N)c(=O)[nH]4)cn23)n(C)c1=O` showed a growth of 78.3%.
